This is a sample that favours compounds with a hit; in the whole collection about 2.3% have one here.
ELG1 repair inh: inhibitors of ELG1-dependent DNA repair in HEK293T cells | Potency, µM (doses to about 46.1 µM), usual class: inhibitors | AID 504467 | 330,000 tested, 2.3% active | HEK293T ELG1-luciferase reporter, luminescence, 16 h; DNA damage induced by 5-fluorouridine; note: nearly all actives have a fitted effect of over 55% in size
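In this reporter screen, reduction of luminescence relative to DMSO vehicle indicated activity. Compounds and 5-fluorouridine were added together to 2,000 cells per well, incubated for 16 hr at 37 °C, then developed with ONE-Glo.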
Giardia killer: Giardia lamblia killing | Giardia lamblia trophozoite viability | activity change, % at 7.66 µM, hits read low | 340,000 tested, 0.15% active; in the data active = activity change below about -80%; inconclusive = between about -30% and that limit;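 note: parasites exposed to compound for two days anaerobically before the ATP read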
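Each well holds 100 Giardia trophozoites and compound. After two days (48 hrs) at 37 deg C in anaerobic conditions, ATP is quantified by luminescence.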
TRPV1 agonist: human TRPV1 agonism; 320,000 tested, 0.19% active; AID 540275; TRPV1-expressing cells, Fluo-8 calcium influx, agonist mode; activation, % at 8.33 µM; in the data active = activation above about 80%; inconclusive = between about 30% and that limit
Target sequence (Q8NER1 whole entry, looked up): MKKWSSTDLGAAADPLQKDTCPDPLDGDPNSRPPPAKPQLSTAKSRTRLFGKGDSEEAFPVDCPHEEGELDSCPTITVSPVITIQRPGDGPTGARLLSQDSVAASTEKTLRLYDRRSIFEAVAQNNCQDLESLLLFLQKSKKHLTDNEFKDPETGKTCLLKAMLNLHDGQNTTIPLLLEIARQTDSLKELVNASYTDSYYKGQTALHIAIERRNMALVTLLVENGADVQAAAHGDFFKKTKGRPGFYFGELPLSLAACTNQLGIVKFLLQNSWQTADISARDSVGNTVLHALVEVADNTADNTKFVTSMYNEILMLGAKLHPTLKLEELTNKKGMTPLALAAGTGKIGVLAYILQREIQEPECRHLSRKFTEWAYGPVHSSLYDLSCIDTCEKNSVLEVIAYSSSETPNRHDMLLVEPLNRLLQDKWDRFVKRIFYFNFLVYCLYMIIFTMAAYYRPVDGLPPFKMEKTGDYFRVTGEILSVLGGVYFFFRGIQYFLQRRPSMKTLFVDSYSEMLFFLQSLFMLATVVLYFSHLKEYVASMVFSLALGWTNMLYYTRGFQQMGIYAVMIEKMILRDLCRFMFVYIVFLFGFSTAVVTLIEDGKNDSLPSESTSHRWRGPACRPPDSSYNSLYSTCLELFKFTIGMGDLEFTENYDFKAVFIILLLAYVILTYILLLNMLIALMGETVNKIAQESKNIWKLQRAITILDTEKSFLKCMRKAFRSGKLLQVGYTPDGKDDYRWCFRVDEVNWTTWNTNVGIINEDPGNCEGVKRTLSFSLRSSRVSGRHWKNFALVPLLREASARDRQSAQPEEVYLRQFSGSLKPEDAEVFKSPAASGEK
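TRPV1-expressing cells were cultured overnight at 35.5C and loaded with Fluo-8 calcium dye for 40 to 90 min at room temperature. After a 10 s baseline, compound was added and calcium influx was read kinetically for 3 min (ex 480/em 520 nm).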
FUS yeast rescue: FUS proteinopathy suppression in yeast; 390,000 tested, 0.24% active; S. cerevisiae FUS-expressing, growth rescue, OD600, 24 h; Potency, µM (titrated, usually from 76.6 µM), actives largely listed as activators; note: nearly all actives have a fitted effect of over 55% in size
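S. cerevisiae expressing FUS from galactose induction served as the toxicity model. Growth after 24hr at 30C, read as absorbance at 600 nm, indicates suppression of toxicity; compounds dosed at several concentrations.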
TRPV1 potentiator: potentiators of human vanilloid receptor 1 (TRPV1) | Q8NER1 | TRPV1-expressing cells, Fluo-8 calcium influx, capsaicin EC20 potentiation | 320,000 tested, 0.02% active | potentiation, % at 8.33 µM | AID 540277; in the data active = potentiation above about 80%; inconclusive = between about 30% and that limit
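Cells expressing TRPV1 were dye-loaded with Fluo-8 and read kinetically: 10 s baseline, 3 min after compound (agonist portion), then 2 min after EC20 capsaicin (allosteric enhancer portion). Calcium-bound dye fluorescence at 480/520 nm.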
A number is an active result. Unless noted, calls come from the whole dose curve; as a rule, active = well fitted curve in the direction sought with a large enough effect; inconclusive = small, poorly fitted or top-dose-only effect, or another doubt; inactive = no such curve, though single readings can be large; an effect the other way counts as inactive or inconclusive.

Screening C/C=C/c1ccccc1OCCCN1CCC(C(O)(c2ccccc2)c2ccccc2)CC1 returned FUS yeast rescue inactive.
For COc1ccc(-c2nsc(NC(=O)COc3ccc(C)c(C)c3)n2)cc1 the results were FUS yeast rescue inactive.
`CCNCc1nc2cc(OC)c(OC)cc2c(=O)[nH]1` gave ELG1 repair inh inactive, Giardia killer inactive, TRPV1 agonist inactive, FUS yeast rescue inactive and TRPV1 potentiator inactive.
Screening CCOC(=O)C1CCN(C(=O)c2sc3nc(C)nc(N4CCC(C)CC4)c3c2C)CC1 returned ELG1 repair inh 23µM, Giardia killer inactive, TRPV1 agonist inactive, FUS yeast rescue inactive and TRPV1 potentiator inactive.
O=C(CCl)N(c1ccc(Cl)cc1)c1c[nH]c2ccccc12 was read as ELG1 repair inh 25.9µM, Giardia killer inactive, TRPV1 agonist inactive and TRPV1 potentiator inactive.
Screening Cc1ccc(S(=O)(=O)NC(Cc2ccccc2)C(=O)NN)cc1 (stereo not drawn) returned ELG1 repair inh inactive, Giardia killer inactive, TRPV1 agonist inactive, FUS yeast rescue inactive and TRPV1 potentiator inactive.
`COc1ccc(S(=O)(=O)N2CCOCC2)cc1NC(=O)c1cc2c(s1)CCCC2` gave ELG1 repair inh 16.4µM, Giardia killer inactive, TRPV1 agonist inactive and TRPV1 potentiator inactive.
Screening Fc1cccc(-c2nc(-c3ccncc3)no2)c1 returned FUS yeast rescue inactive.
O=c1cc(CSc2ccccc2)[nH]c2ccccc12 was read as ELG1 repair inh 12µM, Giardia killer inactive, TRPV1 agonist inactive, FUS yeast rescue inactive and TRPV1 potentiator inactive.
Screening O=C(CSc1nnc(-c2ccncc2)o1)c1cccc([N+](=O)[O-])c1 returned ELG1 repair inh inactive, Giardia killer inactive, TRPV1 agonist inactive, FUS yeast rescue inactive and TRPV1 potentiator inactive.
Screening COc1ccc(C(=O)c2[nH]c(N)c(C(=O)NCCc3c[nH]c4ccccc34)c2-c2ccc(C(F)(F)F)cc2)cc1 returned FUS yeast rescue inactive.
Screening CC(=O)n1cc(N(C(=O)CCl)c2ccc([N+](=O)[O-])cc2)c2ccccc21 returned ELG1 repair inh 23.1µM, Giardia killer inactive, TRPV1 agonist inactive, FUS yeast rescue inactive and TRPV1 potentiator inactive.
Screening COc1ccc(-c2cc(C(=O)N3CCN(c4ccccc4)CC3)c3ccccc3n2)cc1OC returned ELG1 repair inh 16.4µM, Giardia killer inconclusive, TRPV1 agonist inactive, FUS yeast rescue inactive and TRPV1 potentiator inactive.
For CSc1ncccc1C(=O)N1CCCC(N2CCN(c3ccccc3C)CC2)C1 (stereo not drawn) the results were FUS yeast rescue inactive.
Screening CCc1ccccc1S(=O)(=O)Cc1ccc(C(=O)NCCc2ccc(C)cc2)o1 returned FUS yeast rescue inactive.
c1ccc2c(c1)[nH]c1c(N3CCC4(CC3)OCCO4)ncnc12 was read as ELG1 repair inh 21µM, Giardia killer inactive, TRPV1 agonist inconclusive, FUS yeast rescue inactive and TRPV1 potentiator inactive.
For Cc1cccc2c1-c1sc(C(=O)NCc3ccc(Cl)cc3)cc1CO2 the results were FUS yeast rescue inactive.
For C[C@@H]1CN([C@H](C)CO)C(=O)c2cc(NC(=O)Nc3ccc(C(F)(F)F)cc3)ccc2O[C@H]1CN(C)S(=O)(=O)c1ccc(Cl)cc1 the results were ELG1 repair inh inconclusive, Giardia killer inactive and FUS yeast rescue inactive.
Screening CN(C)CCCN=c1cc(-c2ccccc2)oc2ccc(Cl)cc12 returned ELG1 repair inh inconclusive, Giardia killer -86, TRPV1 agonist inactive, FUS yeast rescue inactive and TRPV1 potentiator inactive.
For Cc1cccc(S(=O)(=O)N2CCN(c3nc(-c4cccs4)nc4ccccc34)CC2)c1 the results were Giardia killer inactive.
C=CCNC(=O)c1oc2ccc(S(=O)(=O)N3CCCCC3)cc2c1C was read as ELG1 repair inh inactive, Giardia killer inactive, TRPV1 agonist inactive, FUS yeast rescue inactive and TRPV1 potentiator inactive.
`COc1ccc(CC(=O)Nc2nc(-c3ccc(F)c(F)c3)cs2)cc1` gave ELG1 repair inh 20.6µM, Giardia killer inactive, TRPV1 agonist inconclusive, FUS yeast rescue inactive and TRPV1 potentiator inactive.
O=C(NCCN1CCOCC1)c1ccc(/C=C2\Sc3ccccc3N(Cc3ccccc3F)C2=O)cc1 was read as ELG1 repair inh 21µM, Giardia killer inactive, TRPV1 agonist inactive, FUS yeast rescue inactive and TRPV1 potentiator inactive.
`C=CCN(c1ccccc1)S(=O)(=O)c1cccc(C(=O)Nc2ccncc2)c1` gave ELG1 repair inh inconclusive, Giardia killer inactive, TRPV1 agonist inactive, FUS yeast rescue inactive and TRPV1 potentiator inactive.
Screening C[C@H](CO)N1C[C@H](C)[C@@H](CN(C)S(=O)(=O)c2ccccc2)Oc2ccc(NC(=O)C3CC3)cc2C1=O returned ELG1 repair inh 18µM, Giardia killer inactive and FUS yeast rescue inactive.
For Cc1ccc(Nc2nc(-c3sc(NC(=O)c4ccco4)nc3C)cs2)cc1 the results were ELG1 repair inh 10µM, Giardia killer inactive, TRPV1 agonist inactive, FUS yeast rescue inconclusive and TRPV1 potentiator inactive.
For CCOc1cc(C(=O)N2CC(=O)Nc3ccc(F)cc3C2c2ccccc2)cc(OCC)c1OCC (stereo not drawn) the results were FUS yeast rescue inactive.
For Cc1c(Cl)cccc1NC(=O)CN1C(=O)COc2ccc(S(=O)(=O)N3CCCCCC3)cc21 the results were FUS yeast rescue inactive.
CCOC(=O)C1CCN(C(=O)c2oc3ccc(S(=O)(=O)N4CC(C)CC(C)C4)cc3c2C)CC1 (stereo not drawn) was read as ELG1 repair inh 10.3µM, Giardia killer inactive, TRPV1 agonist inactive, FUS yeast rescue inconclusive and TRPV1 potentiator inactive.
For O=c1oc2ccc(F)cc2cc1-c1nc(-c2cccs2)no1 the results were FUS yeast rescue inactive.
Screening COc1cc(OC)cc(-c2cc3nc(C)c(CCC(=O)NCc4ccccc4)c(C)n3n2)c1 returned ELG1 repair inh 21µM, Giardia killer inactive, TRPV1 agonist inactive, FUS yeast rescue inconclusive and TRPV1 potentiator inactive.
For O=C(c1cccc2ccccc12)C1CCCN(C(=O)c2ccc(N3CCOCC3)cc2)C1 (stereo not drawn) the results were ELG1 repair inh 16µM, Giardia killer inactive, TRPV1 agonist inactive, FUS yeast rescue inactive and TRPV1 potentiator inactive.
`O=C(Nc1nc2ccccc2n1CCN1CCOCC1)c1ccccc1` gave ELG1 repair inh inconclusive, Giardia killer inactive, TRPV1 agonist inactive, FUS yeast rescue inactive and TRPV1 potentiator inactive.
Screening CCCNC(=O)Cn1cnc2sc(C(=O)N3CCN(Cc4ccc5c(c4)OCO5)CC3)c(C)c2c1=O returned ELG1 repair inh inconclusive, Giardia killer inactive, TRPV1 agonist inactive, FUS yeast rescue inactive and TRPV1 potentiator inactive.
For CN(c1ccc(C(=O)Nc2ccc(F)cc2F)cc1)S(=O)(=O)c1ccccc1 the results were ELG1 repair inh 14.6µM, Giardia killer inactive, TRPV1 agonist inactive and TRPV1 potentiator inactive.
CC(C)Nc1ccc(-c2nc(-c3ccccn3)no2)cc1[N+](=O)[O-] was read as FUS yeast rescue inactive.
For CCC(Sc1nc2nccnc2c(=O)n1Cc1ccc(OC)cc1)C(=O)NC1CCCCC1 (stereo not drawn) the results were FUS yeast rescue inactive.
